ALOX15B inhib – qHTS Assay for Inhibitors of 15-hLO-2 (15-human lipoxygenase 2); Polyunsaturated fatty acid lipoxygenase ALOX15B (Homo sapiens), O15296; purified 15hLO-2, xylenol orange hydroperoxide absorbance; Potency, µM (series often up to 57.1 µM), for the others: top-dose activity change, negative = inhibition, hits mostly inhibitors; hit rate 0.56% among 110,000; also: % is scaled to controls: 0 for no effect and ±100 for the full control effect; nearly all actives have a fitted effect of over 60% in size
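Read-out: hydroperoxide product oxidises ferrous iron, measured as xylenol orange complex via the 573-to-405 nm absorbance ratio after 30 min. Reaction: 50 nM enzyme, 15 min compound preincubation, 45 uM arachidonic acid, 90 min RT, Hepes pH 7.5 with Triton X-100.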
15-hLO inh – qHTS Assay for Inhibitors of 15-hLO (15-human lipoxygenase) | Polyunsaturated fatty acid lipoxygenase ALOX15 (Homo sapiens), P16050 | purified 15hLO-1, xylenol orange hydroperoxide absorbance | Potency, µM (titrated, usually from 57.1 µM), for inactives: at the highest dose activity change, negative = inhibition, most hits filed as inhibitors | hit rate 1.4% among 74,000 | AID 887, 2007; also: % is scaled to controls: 0 for no effect and ±100 for the full control effect; nearly all actives have a fitted effect of over 55% in size
Target sequence (P16050 whole entry, looked up): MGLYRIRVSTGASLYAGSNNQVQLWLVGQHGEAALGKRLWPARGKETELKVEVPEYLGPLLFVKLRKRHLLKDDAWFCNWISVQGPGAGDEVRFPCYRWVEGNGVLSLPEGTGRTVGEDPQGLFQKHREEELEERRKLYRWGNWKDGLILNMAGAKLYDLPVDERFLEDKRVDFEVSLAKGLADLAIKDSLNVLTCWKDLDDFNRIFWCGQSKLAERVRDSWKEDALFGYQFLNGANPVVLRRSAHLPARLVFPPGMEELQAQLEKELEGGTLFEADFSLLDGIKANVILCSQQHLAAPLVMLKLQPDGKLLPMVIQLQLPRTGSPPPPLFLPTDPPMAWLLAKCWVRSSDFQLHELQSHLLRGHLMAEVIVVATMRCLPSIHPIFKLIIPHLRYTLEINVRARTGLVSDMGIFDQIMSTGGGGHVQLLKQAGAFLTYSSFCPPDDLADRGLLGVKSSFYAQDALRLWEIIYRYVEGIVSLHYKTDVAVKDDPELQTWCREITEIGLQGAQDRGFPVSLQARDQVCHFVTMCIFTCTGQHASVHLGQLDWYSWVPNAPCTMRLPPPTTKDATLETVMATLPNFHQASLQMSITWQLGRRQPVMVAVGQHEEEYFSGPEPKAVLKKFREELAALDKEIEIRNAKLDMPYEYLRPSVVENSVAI
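Readout: Fe(III)-xylenol orange absorbance, 573-to-405 nm ratio as reaction progress. Enzyme 40 nM purified human 15hLO-1, substrate 50 uM arachidonic acid, 6 min RT after 15 min compound preincubation; Hepes pH 7.5 buffer with Triton X-100.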
Casp1 inh – qHTS Assay for Allosteric/Competitive Inhibitors of Caspase-1 | Caspase-1 enzyme, Ac-WEHD-AFC fluorogenic rate | Potency, µM (top dose mostly 57.5 µM), for inactives: at the highest dose activity change, negative = inhibition, actives largely listed as inhibitors | hit rate 0.03% among 75,000 | AID 900, 2007;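 also: plate controls were vehicle for no effect and no substrate for full effect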
Caspase-7 inhib – qHTS Assay for Allosteric/Competitive Inhibitors of Caspase-7 | P55210 | recombinant caspase-7, Ac-DEVD-AFC fluorescence rate | Potency, µM (doses to about 57.5 µM), for the others: at the highest dose activity change, negative = inhibition, actives largely listed as inhibitors | hit rate 0.02% among 75,000 | AID 889, 2007; active = well fitted inhibition curve with a large enough effect in the main read-out, with a control signal flat, not every such curve was filed as active; inconclusive = small, poorly fitted or top-dose-only effect, or a change in a side signal; also: % of control where 0% means no effect
TSHR ag – qHTS Assay for Agonists of the Thyroid Stimulating Hormone Receptor | Potency, µM (top dose mostly 57.1 µM), without a hit: at the top dose activation, most hits filed as activators | Thyrotropin receptor (Homo sapiens), P16473 | AID 926, 2007 | hit rate 0.48% among 73,000 | HEK293-CNG-TSHR cells (CNG channel as cAMP sensor), membrane potential dye, cAMP; active = well fitted activation curve with a large enough effect in the main read-out, with a control signal flat, not every such curve was filed as active; inconclusive = small, poorly fitted or top-dose-only effect, or a change in a side signal; inactive = no such curve, though single readings can be large or run the other way; % of control where 0% means no effect;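 also: the control signal comes from parental cells without the receptor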
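HEK 293 cells stably expressing TSHR and a cAMP-gated CNG channel; parental CNG-only cells as counterscreen. Cells preloaded 60 min with membrane potential dye plus 100 uM RO 20-1724, then compound 30 min; fluorescence read at 590 nm.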
HEK293 cAMP cs – qHTS Assay for Agonists of the Thyroid Stimulating Hormone Receptor: Activators of Intracellular cAMP Concentrations in Parental HEK 293; parental HEK293 CNG cAMP sensor, membrane potential fluorescence; Potency, µM (highest dose often 57.1 µM), for the others: at the top dose activation, usual class: activators; hit rate 2.5% among 73,000; AID 938, 2007; also: % of control where 0% means no effect; nearly all actives have a fitted effect of over 55% in size
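Parental HEK 293 cells stably expressing a cAMP-gated CNG channel were loaded with membrane potential dye containing 100 uM RO 20-1724 for 60 min. Compound added for 30 min; depolarization read as fluorescence intensity at 590 nm.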
* hit, by the source's call; ? = inconclusive; / = no result shown; [ ] = remark or other dose. Sampled rows, rich in hits. Any-hit rate of the full collection: about 3%. Unless noted, calls follow the shape of the dose curve; as a rule, active = well fitted curve in the direction sought with a large enough effect; inconclusive = small, poorly fitted or top-dose-only effect, or another doubt; inactive = no such curve, though single readings can be large; an effect the other way counts as inactive or inconclusive. Potency is read from the fitted curve at half-maximal effect.

SMILES	ALOX15B inhib	15-hLO inh	Casp1 inh	Caspase-7 inhib	TSHR ag	HEK293 cAMP cs
CC(C)=CCC/C(C)=C\COc1c2ccoc2cc2oc(=O)ccc12	-6.9%	-3.4%[25.6 µM]	-3.7%	-3.0%	/	/
COCCn1c(=N)c(C(=O)NCCc2ccccc2)cc2c(=O)n3cccc(C)c3nc21	/	4.3%	/	?	3.4%	0.8%
COC(=O)c1ccc2ncccc2c1	-4.8%	7.94µM*	-1.2%	0.1%	-2.7%	6.7%
COCCNC(=O)C(c1ccc(C)cc1)N(C(=O)CCC(=O)Nc1ccccn1)C1CCCC1 (stereo not drawn)	6.7%	9.5%	2.6%	-1.0%	1.8%	11.7%
Cc1ccc(-n2c(C)cc(C(=O)CSc3nncs3)c2C)cc1	-2.9%	-19.4%	-5.8%	-7.9%	?	25.1µM*
O=C(Cc1cccs1)NCc1cccs1	0.5%	0.2%	0.1%	-1.8%	-1.9%	5.7%
COc1ccccc1C(=O)Nc1c2c(nn1-c1cccc(C)c1C)CS(=O)(=O)C2	-9.3%	-10.3%	-2.2%	0.5%	?	5.01µM*
COc1ccc(O[C@H]2C=C[C@@H](c3ccccc3)O[C@H]2COC(=O)CC/C(C)=N\O[C@@H](C)CN2CCCCc3nc(C)c(C)cc32)cc1	/	-5.2%[11.4 µM]	-0.6%[11.5 µM]	-1.2%[11.5 µM]	16.9%[11.4 µM]	5.8%[11.4 µM]
COc1cccc(NC(=O)/C=C\c2ccc(Cl)cc2)c1	14.7%	-1.7%[25.6 µM]	-3.0%	-2.2%	?	31.6µM*
CCC1=C(OC(=O)N(CC)CC)N2C(=O)OC(=NCCOC)[C@]2(C)[C@H]2C1=CC[C@H]1C(=O)N(CC(=O)OC)C(=O)[C@H]12	15.8%	/	0.6%	-1.7%	/	/
COc1cccc(Nc2ncc3nc(C)c(=O)n(Cc4cccs4)c3n2)c1	-8.6%	-2.5%	/	?	?	3.16µM*
Cc1cccc(Cc2cnc(NC(=O)CN3C(=O)/C(=C/c4ccccc4)SC3=S)s2)c1	6.0%	/	/	/	/	/
Oc1cc(O)cc(/C=C/c2ccc(O)c(O)c2)c1	4.47µM*	/	/	/	/	/
CCOc1ccccc1OCc1nn2c(-c3ccc(C)cc3)nnc2s1	20.0%	-1.9%	-1.2%	-2.2%	?	25.1µM*
COc1ccccc1-c1cncnc1-n1ccnc1	2.9%	-12.7%	0.6%	2.2%	-1.7%	-5.5%
FC(F)(F)c1ccccc1-c1ccc2ncnc(NCCN3CCOCC3)c2c1	49.4%	9.1%	0.5%	-2.5%	?	?
FC(F)(F)c1ccccc1-c1nc(NCc2cccs2)c2ccccc2n1	-3.8%	-12.0%	-8.1%	-9.4%	?	?
CCOC(=O)CSc1cc(=O)n(C)c2cc(Cl)ccc12	4.4%	12.6µM*	-0.2%	-1.8%	/	10.1%
CC(=O)C1=C(O)C=C(c2ccco2)CC1c1ccco1 (stereo not drawn)	-8.6%	?	-5.2%	-7.7%	?	15.8µM*
O=C(Cc1cccs1)N(Cc1ccco1)C1(C(=O)NC2CCCC2)CCCCC1	-6.4%	-2.9%	-1.2%	-2.0%	?	0.126µM*
CC1=C(SCCC#N)S/C(=C2\SC(C)=C(SCCC#N)S2)S1	?	12.6µM*	-3.9%	-0.4%	?	-48.4%
Cc1nn(-c2ccccc2)c2[nH]c(=O)c(CNc3ccc(N4CCOCC4)cc3)cc12	15.8µM*	12.6µM*	-8.9%	-4.4%	9.9%	-25.1%
COc1ccc2oc(-c3ccccc3)c(C(N)=O)c2c1	-13.3%	-24.3%	0.3%	0.3%	?	?
